Many of the other results were omitted from the sample, so hits are more common in it than they were.
Pf Dd2 growth – blocks in vitro growth of P. falciparum Dd2; Potency, µM (series often up to 28.9 µM), actives largely listed as inhibitors; P. falciparum Dd2 growth, SYBR Green, 72 h; AID 1347417; hit rate 4.3% among 120,000; active means well fitted inhibition curve with a large enough effect; further: nearly all actives have a fitted effect of over 65% in size
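Infected erythrocytes (Dd2, 0.3% parasitemia, 2.5% hematocrit final) are added to compound in RPMI-1640/Albumax II medium, grown 72 h at 37C in low oxygen, then lysed with saponin/Triton-X containing SYBR Green and read by fluorescence.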
Large screens that a line does not name were inactive.

O=C(C1CCN(c2nc(-c3ccccc3)nc3c2CCC3)CC1)N1CCCNCC1	Pf Dd2 growth 8.9µM
CN(Cc1ccccc1)C(=O)CC1CCN(C(=O)CC2CCCC2)C1 (stereo not drawn)	none
C[C@@H](NC(=O)C1=C[C@@H](NC(=O)Nc2cccc(F)c2)[C@@H](O)[C@H](O)C1)C(N)=O	none
Cc1cc(CN(C)c2ccc(-c3nc(-c4ccccc4F)no3)cn2)on1	none
CC(=O)N1CC[C@H](c2nnc(Cc3c[nH]c4ccccc34)o2)C1	none
COc1ccc(-c2cc(N3CCCN(C(=O)c4ccsc4)CC3)n[nH]2)cc1	none
CC(=O)N1c2ccc(S(=O)(=O)NCc3ccccc3Cl)cc2CC1C (stereo not drawn)	none
Cn1ccc(C(=O)NCc2nnc3n2C(C(=O)NCc2ccc(F)cc2)CC3)n1 (stereo not drawn)	none
c1ccc(-c2ccc3ncc(Nc4ccc(N5CCOCC5)cc4)n3n2)cc1	none
CCOC(=O)C(C)N1CCOc2c(O)cc(-c3cccc(Cl)c3)cc2C1 (stereo not drawn)	Pf Dd2 growth 11.2µM
Cc1oc(-c2ccc(F)cc2)nc1CN1CCC2(CCCO2)CCC1=O (stereo not drawn)	none
COc1ccccc1C(=O)NCCSc1c(C)[nH]c2ccccc12	none
Cc1ccc(N2CCN(C(=O)C3CCCN(c4cnc5nccnc5c4)C3)CC2)cc1 (stereo not drawn)	none
CC(C)Oc1cccc(-c2nc(C(=O)Nc3ccc(F)cc3)cs2)c1	none
Cc1cccc(CN2CCC3(CC2)Cc2ccccc2CNC3=O)n1	none
CCOc1cc(=O)n2c(c1C(=O)N(CC)Cc1ccncc1)CCCCC2	none
CN(C)C(=O)C1CCc2nnc(C3CCN(C(=O)c4ccc(Cl)cc4Cl)CC3)n21 (stereo not drawn)	none
O=C(CCn1ccn2nc3c(c2c1=O)CCCC3)N1CCN(c2ccc(Cl)cc2)CC1	none
COc1cncc([C@@H](NC(=O)c2ccc3c(c2)CCC3)C2CC(O)C2)c1 (stereo partly drawn)	none
Cc1noc([C@@H]2CN(C(=O)Cn3c(=O)oc4ccccc43)C[C@H]2C(N)=O)n1	none
O=C(CCc1ccccc1)N1CCC2(CC1)NC(=O)N(c1ccccc1)N2	none
Cc1ccc(-n2c(C3CCN(C(=O)COc4ccc(F)cc4)CC3)n[nH]c2=O)cc1	none
NC(=O)c1ccnc(-c2cc(NCc3ccccn3)nc3[nH]ccc23)c1	none
COCCN1CCC(CN(Cc2ccncc2)C(=O)c2ccc(=O)n(C)n2)CC1	none
CCc1ccc(NC(=O)c2ccc(Cn3nc(N4CCN(c5ccccc5)CC4)ccc3=O)o2)cc1	Pf Dd2 growth 11µM
COCC(=O)Nc1cc(C(=O)N2CCc3cc(OC)c(OC)cc3C2)c2c(c1)nc(C1CCC1)n2C	none
Cc1cccc(C(=O)N2CC(c3noc(C4CCCN4C)n3)C2)c1 (stereo not drawn)	none
CCCCn1cc(S(=O)(=O)c2ccc(F)cc2)c(=O)c2ccccc21	none
CN[C@@H](C)C(=O)N[C@@]1(C)OC[C@@H]2CC[C@H](C(=O)Nc3ccc(F)c(OC)c3)N2C1=O	none
Cc1nn2c(c1-c1ccccc1N1CCCC1)N(C(=O)c1ccc(F)cc1)CCC2	none
CCCS(=O)(=O)NCC(=O)N1CCCCCNC(=O)CC1c1ccccc1 (stereo not drawn)	none
CCN1C(=O)C2CC3(CCN(C(=O)c4ccc(OC)nc4)CC3)CN2C1=O (stereo not drawn)	none
O=C(NCCCN1CCN(c2ccc(F)cc2)CC1)Nc1ccccc1Cl	Pf Dd2 growth 7.9µM
CC(=O)NC[C@@H]1C=C(C)[C@H](Cc2nc3ccccc3[nH]2)C[C@H]1C(C)C	none
Cc1ccc(Cl)cc1N1CCN(C(=O)CCc2nnc3n(C)c(=O)c4ccccc4n23)CC1	none
CCCCc1cc(C[C@@H]2C[C@H](NC(C)=O)C2(C)C)no1	none
O=C(NC1CCN(c2ccc(F)cc2)C1=O)c1ccc(F)cc1Cl (stereo not drawn)	none
COc1ccc([C@H]2C[C@@H](O)[C@@H](O)[C@@H]2NC(=O)Cc2ccc(Cl)cc2)cc1	none
CCC(Sc1nc2ccccc2c2nc(CCn3cncc3C)nn12)C(=O)Nc1cccc(OC)c1 (stereo not drawn)	Pf Dd2 growth 7.08µM
COCCCNC(=O)C1COC2(CCCCC2)N1C(=O)c1c(OC)cccc1OC (stereo not drawn)	Pf Dd2 growth 6.3µM
COCc1ccc2c(c1)c(OC(C)(C)C(=O)NCc1cnccn1)nn2Cc1ccccc1	none
CCOc1ccc(Nc2ncnc3onc(-c4ccc(Cl)cc4)c23)cc1	none
CCC(C(=O)N1CCC2(CCC(=O)N(Cc3ccccn3)C2)CC1)n1cccn1 (stereo not drawn)	none
COCCNC(=O)C1COC2(CCN(C(=O)c3ccc(F)cc3)CC2)N1C(=O)c1cccc(C)c1 (stereo not drawn)	none
Cc1ccc(CN2CCCN(S(C)(=O)=O)C(c3ccccc3)CC(=O)NCC2)o1 (stereo not drawn)	none
Cc1cccn2c(=O)cc(CN3CCC4(CC3)C(C(=O)O)CC(=O)N4C)nc12 (stereo not drawn)	none
COc1ccc(-c2cc(-c3cccc(OC)c3OC)cn3cncc23)cc1	Pf Dd2 growth 1µM
COc1ccc(CCC(=O)N2CCCN(c3cc(-c4ccc(Br)cc4)[nH]n3)CC2)cc1	none
COc1ccccc1NC(=O)Cn1cnc2c(nc3n2CCCCC3)c1=O	none
c1ccc(CN2Cc3[nH]cnc3C[C@H]2c2nc(-c3ccncc3)no2)cc1	Pf Dd2 growth 10µM
COc1ccc(OC2CN(Cc3ccc(NC(C)=O)cc3)C2)cc1	none
O=C(CCC1CCN(C(=O)c2ccccc2)CC1)Nc1ccccc1F	none
CNC(=O)C1(N2CCC[C@H]2C(=O)NCCN2CCOCC2)CCCCC1	none
Cc1nc(-c2ccc(OC3CCN(C(=O)c4[nH]nc5c4COc4ccccc4-5)C3)cc2)no1 (stereo not drawn)	none
O=C(Nc1ccc(N2CCOCC2)cc1)C1(CCO)CCN(c2ncccn2)C1 (stereo not drawn)	none
Cc1cccc(CNC(=O)Cn2c(-c3cccs3)cc3ccccc32)c1	Pf Dd2 growth 11.2µM
Cn1cc(S(=O)(=O)c2ccccc2)c(=O)c2cc(F)c(N3CCCCC3)cc21	none
COc1cccc(-c2noc(-c3ccc(NCCn4cccn4)nc3)n2)c1OC	Pf Dd2 growth 13µM
COCCC(=O)N1CCC(N2C(=O)C3(CCCCC3)C2c2ccccc2)CC1 (stereo not drawn)	none
Cc1ccc2c(c1)nc1n2[C@@H](CNCc2ccncc2F)COC1	none
CCn1cc(S(=O)(=O)N2CCC3(CC2)CCC(O)(CN(C)C)CC3)cn1	none
Fc1cccc(Cc2nc(-c3nnn4c3COC(c3ccc(Cl)cc3)C4)no2)c1 (stereo not drawn)	none
Cc1noc(C)c1CCC(=O)N1CC[C@@H](NC(=O)c2cnccn2)[C@H](O)C1	none
CC(=O)N1CCCN(c2nc3ncccc3o2)CC1	none
CCN1c2cc(C(=O)N3CCN(c4ccc(OC)cc4)CC3)ccc2C(=O)N2CCCCC21 (stereo not drawn)	none
CC1(COCC2CC2)COc2ccc(C(=O)NCc3cccc(F)c3)cc2N1 (stereo not drawn)	none
CC(C)Oc1ccccc1CN1CCC([C@@H]2CNC[C@H]2CO)CC1	none
COc1ccc(S(=O)(=O)N2C[C@@H]3C[C@H](C2)c2ccc(-c4cccc(C(F)(F)F)c4)c(=O)n2C3)cc1	none
Cc1ccccc1NC(=O)Cn1c(=O)n(CCCC(=O)NCc2ccc3c(c2)OCO3)c(=O)c2ccccc21	none
CC(C)CNC(=O)c1ccc2c(c1)NC(C)(COCC1CC1)CO2 (stereo not drawn)	none
CNC(=O)[C@@H]1CN(Cc2ccccc2OC(F)(F)F)C[C@H]1CO	none
CCOC(=O)C1(Cc2ccccc2F)CCCN(C(=O)CCN2CCCCC2=O)C1 (stereo not drawn)	none
CCN(Cc1ccccc1)c1nc2c(S(=O)(=O)c3ccccc3)nnn2c2ccc(Cl)cc12	Pf Dd2 growth 6.3µM
CN(C)c1ccc(-c2nc3ccccn3c2Nc2ccc3c(c2)OCCO3)cc1	Pf Dd2 growth 10µM

Screening results (PubChem)
